# The source made the active and inactive calls. Unless noted, no rule for the calls is given here.
# Assays:
# [1] = anti-His antibody binders, primary screen, artefact control for SMM control protein annotation, biochemical, small-molecule microarray, 635 nm fluorescence (AID 1128); details: anti-His Alexa647 antibody binding, higher = more signal;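 also: score merges feature fluorescence with signal-to-noise for each printed compound spot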
# [2] = test system: Human papillomavirus type 1a E7 protein (residues 1-88); assay: HPV1a E7 small-molecule binders, primary screen, biochemical, small-molecule microarray, residues 1-88, 635 nm (AID 1129); details: small-molecule microarray binding, fluorescence 635 nm; higher = more signal
# [3] = target: Focal adhesion kinase 1 (Homo sapiens) (UniProt Q05397); assay: small-molecule microarray binders of FAK, primary screen, biochemical, 635/667 nm fluorescence, BSA, DTT (AID 1130); details: PTK2 binding, 635 nm fluorescence, higher = more signal;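 also: composite of spot emission at 667 nm and signal to noise over triplicate slides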
# Focal adhesion kinase 1 (Homo sapiens), sequence (Q05397 whole entry, looked up): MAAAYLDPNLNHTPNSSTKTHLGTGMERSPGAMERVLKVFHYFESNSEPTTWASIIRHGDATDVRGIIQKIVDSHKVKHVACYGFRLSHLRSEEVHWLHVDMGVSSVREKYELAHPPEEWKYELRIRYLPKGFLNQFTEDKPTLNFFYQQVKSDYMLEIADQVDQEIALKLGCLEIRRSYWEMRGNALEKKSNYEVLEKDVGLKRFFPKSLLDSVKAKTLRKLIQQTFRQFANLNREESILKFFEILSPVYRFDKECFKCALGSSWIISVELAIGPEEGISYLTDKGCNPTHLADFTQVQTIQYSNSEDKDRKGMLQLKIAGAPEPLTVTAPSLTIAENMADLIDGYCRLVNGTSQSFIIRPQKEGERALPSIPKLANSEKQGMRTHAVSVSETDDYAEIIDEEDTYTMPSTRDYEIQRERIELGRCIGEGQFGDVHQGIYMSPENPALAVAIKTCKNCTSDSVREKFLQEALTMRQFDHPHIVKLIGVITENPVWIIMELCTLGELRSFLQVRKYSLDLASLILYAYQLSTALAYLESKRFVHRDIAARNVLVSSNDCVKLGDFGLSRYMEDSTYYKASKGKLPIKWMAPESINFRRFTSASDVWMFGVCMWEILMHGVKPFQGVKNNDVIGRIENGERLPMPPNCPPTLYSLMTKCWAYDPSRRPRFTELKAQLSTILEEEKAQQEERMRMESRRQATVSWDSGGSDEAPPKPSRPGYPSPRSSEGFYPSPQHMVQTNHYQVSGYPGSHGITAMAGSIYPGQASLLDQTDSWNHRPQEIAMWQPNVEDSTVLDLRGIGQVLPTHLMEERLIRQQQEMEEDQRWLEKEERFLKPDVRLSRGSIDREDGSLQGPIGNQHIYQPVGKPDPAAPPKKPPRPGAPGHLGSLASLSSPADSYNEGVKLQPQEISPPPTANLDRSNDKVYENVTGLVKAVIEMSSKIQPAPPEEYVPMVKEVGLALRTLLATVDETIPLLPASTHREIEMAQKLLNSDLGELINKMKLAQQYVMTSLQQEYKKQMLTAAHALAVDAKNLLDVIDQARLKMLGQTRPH
# [4] = test system: Fibrinogen (Alexa647-labelled); assay: fibrinogen binders on compound microarrays, profiling panel, artefact control for SMM control-protein annotation, biochemical, small-molecule microarray, 635/667 nm fluorescence (AID 1131); details: fibrinogen-A647 binding fluorescence, higher = more signal;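 also: z-score merges 667 nm fluorescence with per-spot signal-to-noise over triplicate slides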
# [5] = target: Follistatin (Homo sapiens) (UniProt P19883); assay: follistatin binders on small-molecule microarrays, primary screen, biochemical, small-molecule microarray, 635/667 nm fluorescence (AID 1132); details: FST binding, 635 nm fluorescence, higher = more signal
# Follistatin (Homo sapiens), sequence (P19883 whole entry, looked up): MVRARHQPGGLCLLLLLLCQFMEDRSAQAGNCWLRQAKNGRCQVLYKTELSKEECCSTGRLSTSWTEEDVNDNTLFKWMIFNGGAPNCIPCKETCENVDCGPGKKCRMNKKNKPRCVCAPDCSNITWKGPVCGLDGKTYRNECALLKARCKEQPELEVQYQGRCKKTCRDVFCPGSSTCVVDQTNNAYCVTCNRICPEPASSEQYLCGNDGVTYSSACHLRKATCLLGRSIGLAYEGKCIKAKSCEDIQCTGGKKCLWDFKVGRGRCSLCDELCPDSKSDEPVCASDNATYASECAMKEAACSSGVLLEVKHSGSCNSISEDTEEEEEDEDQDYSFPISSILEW
# [6] = target: Fibroblast growth factor 2 (Homo sapiens) (UniProt P09038); assay: FGF2 binders on small-molecule microarrays, primary screen, biochemical, small-molecule microarray, 635/667 nm fluorescence (AID 1133); details: small-molecule microarray binding, FGF2, fluorescence 635/667; higher = more signal
# Fibroblast growth factor 2 (Homo sapiens), sequence (P09038 whole entry, looked up): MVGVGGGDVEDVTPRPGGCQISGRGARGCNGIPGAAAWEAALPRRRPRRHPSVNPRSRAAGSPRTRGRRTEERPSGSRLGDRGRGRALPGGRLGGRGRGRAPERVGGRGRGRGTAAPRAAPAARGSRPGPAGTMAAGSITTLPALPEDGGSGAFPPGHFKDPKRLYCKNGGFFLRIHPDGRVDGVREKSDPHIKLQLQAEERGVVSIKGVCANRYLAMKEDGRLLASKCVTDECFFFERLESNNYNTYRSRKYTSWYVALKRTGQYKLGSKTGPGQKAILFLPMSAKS
# [7] = mitochondrial membrane potential change in A549 cells, profiling panel, cell-based, JC-1 fluorescence, basal, 24 h, 100 nL (AID 1138); details: higher = more signal;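 also: A549 lung adenocarcinoma cells under basal conditions with no added stimulus; test concentration not given here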
# Lefty1 = Lefty1 binders on small-molecule microarrays, primary screen, biochemical, small-molecule microarray, 635/667 nm fluorescence (AID 1139); details: small-molecule microarray binding, fluorescence 635/667; higher = more signal
# [8] = test system: wheat germ agglutinin (Triticum aestivum), Alexa647-labelled; assay: wheat germ agglutinin binders on compound microarrays, profiling panel, artefact control for SMM control-protein annotation, biochemical, small-molecule microarray, 635/667 nm fluorescence (AID 1140); details: WGA-A647 binding, 635 nm fluorescence, higher = more signal;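 also: score merges 667 nm feature emission with signal to noise over triplicate slides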
# [9] = target: Luciferin 4-monooxygenase (Photinus pyralis) (UniProt P08659); assay: firefly luciferase enzyme inhibitors, primary screen, biochemical, luminescence, purified enzyme, 2006 set (AID 1141); details: SteadyGlo luminescence, 30 min, higher = more signal, called active from +8 up or from −8 down;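 also: cell-free assay with purified firefly luciferase at 100 ng per well in PBS; test concentration not given here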
# Luciferin 4-monooxygenase (Photinus pyralis), sequence (P08659 whole entry, looked up): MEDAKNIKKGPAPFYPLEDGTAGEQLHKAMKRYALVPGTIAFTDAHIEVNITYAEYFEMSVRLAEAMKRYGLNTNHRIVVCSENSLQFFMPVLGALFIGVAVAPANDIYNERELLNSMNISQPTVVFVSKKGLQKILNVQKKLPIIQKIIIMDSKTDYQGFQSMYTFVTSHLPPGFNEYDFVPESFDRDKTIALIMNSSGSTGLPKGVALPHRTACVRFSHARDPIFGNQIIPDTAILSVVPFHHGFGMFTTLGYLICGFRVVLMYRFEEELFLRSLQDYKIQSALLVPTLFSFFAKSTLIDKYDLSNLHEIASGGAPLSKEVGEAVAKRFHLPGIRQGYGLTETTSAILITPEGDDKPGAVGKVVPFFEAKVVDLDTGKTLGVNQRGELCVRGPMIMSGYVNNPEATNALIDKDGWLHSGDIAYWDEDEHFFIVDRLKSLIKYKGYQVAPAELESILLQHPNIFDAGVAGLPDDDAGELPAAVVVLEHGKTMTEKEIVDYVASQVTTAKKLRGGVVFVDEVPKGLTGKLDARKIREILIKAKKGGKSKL
# [10] = test system: Wnt5a (protein binding on small-molecule microarray); assay: Wnt5a binders on small-molecule microarray, primary screen, biophysical, 635/667 nm fluorescence (AID 1142); details: 635 nm fluorescence, higher = more signal;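 also: fluorescence read at 667 nm with signal to noise per printed feature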
# [11] = cell viability in Huh7 cells, primary screen, cytotoxicity control for HCV replication inhibitor project, CellTiter-Glo luminescence, basal, 48 h (AID 1143); details: Huh7 HCV replicon, higher = more signal, called active from +8 up or from −8 down;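 also: Huh7 hepatoma cells carrying a hepatitis C replication reporter with no stimulus; test concentration not given here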
# [12] = P. aeruginosa biofilm formation inhibitors, primary screen, PAO1 strain, BacTiter-Glo luminescence, LB-PBS (AID 1144); details: 12 h, higher = more signal
# [13] = CREB reporter modulators without forskolin, primary screen, cell-based, PC12, CRE-LacZ reporter, unstimulated (AID 1145); details: no forskolin, luminescence, 4.5 h, higher = more signal, called active from +8 up or from −8 down
# [14] = CREB reporter modulators under forskolin, primary screen, cell-based, PC12, CRE-LacZ reporter, forskolin-stimulated (AID 1146); details: luminescence, 4.5 h, higher = more signal, called active from +8 up or from −8 down;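 also: PC12 cells with 6xCRE LacZ reporter stimulated by forskolin 10 µM; beta-galactosidase reporter signal reflecting CREB driven transcription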
# [15] = target: Streptavidin (Streptomyces avidinii) (UniProt P22629); assay: streptavidin binders on small-molecule microarray, primary screen, artefact control for SMM compound annotation, biophysical, 635/667 nm fluorescence (AID 1147); details: streptavidin binding, higher = more signal;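 also: signal reflects streptavidin binding to arrayed compounds as a control protein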
# Streptavidin (Streptomyces avidinii), sequence (P22629 whole entry, looked up): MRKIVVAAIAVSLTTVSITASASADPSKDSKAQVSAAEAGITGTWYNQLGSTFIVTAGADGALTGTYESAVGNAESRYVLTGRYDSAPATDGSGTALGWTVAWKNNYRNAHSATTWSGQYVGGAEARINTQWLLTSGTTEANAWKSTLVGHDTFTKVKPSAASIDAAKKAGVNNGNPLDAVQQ
# [16] = small-molecule binders of probe aInhba, primary screen, biochemical, small-molecule microarray, 635/667 nm fluorescence (AID 1148); details: higher = more signal;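 also: score merges 667nm spot fluorescence with signal-to-noise for antibody binding to printed compounds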
# Torsin-1A (Homo sapiens) [17] = target: Torsin-1A (Homo sapiens) (UniProt O14656); assay: torsin A binders from cell lysate, primary screen, small-molecule microarray, wild-type, 635/667 nm (AID 1149); details: COS7 hTOR1A-WT lysate, 635 nm fluorescence, higher = more signal
# Torsin-1A (Homo sapiens), sequence (O14656 whole entry, looked up): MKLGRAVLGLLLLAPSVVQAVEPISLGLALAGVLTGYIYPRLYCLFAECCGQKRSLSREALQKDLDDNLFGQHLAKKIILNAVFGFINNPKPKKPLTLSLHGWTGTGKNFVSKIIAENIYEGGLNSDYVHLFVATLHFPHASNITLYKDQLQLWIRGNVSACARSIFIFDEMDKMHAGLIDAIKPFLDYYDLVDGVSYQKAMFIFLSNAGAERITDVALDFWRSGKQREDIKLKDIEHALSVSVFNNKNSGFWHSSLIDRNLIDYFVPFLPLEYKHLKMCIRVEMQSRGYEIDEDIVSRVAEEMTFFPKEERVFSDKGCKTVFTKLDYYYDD
# Torsin-1A (Homo sapiens) [18] = target: Torsin-1A (Homo sapiens) (UniProt O14656); assay: small-molecule binders of mutant TOR1A in lysate, primary screen, cell lysate, small-molecule microarray, COS7 lysate, 635/667 nm fluorescence (AID 1150); details: COS7 hTOR1A mutant lysate, 635 nm fluorescence, higher = more signal;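 also: score pools 667 nm emission and signal to noise measuring lysate protein binding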
# [19] = test system: Sonic hedgehog protein (Shh); assay: small-molecule binders of Shh protein, primary screen, biochemical, small-molecule microarray, 635/667 nm fluorescence (AID 1151); details: small-molecule microarray binding, 635 nm fluorescence; higher = more signal;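 also: Shh protein binding to compounds spotted on small-molecule microarray slides; score combines spot fluorescence intensity with signal-to-noise across triplicate slides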
smiles,measurement,setting,value
CO[C@@H]1COC(=O)CCC[C@@H](C)[C@H](OC)COC(=O)CCC[C@H]1C,composite z-score,[1],0.463
same,composite z-score,[2],0.077
same,composite z-score,[3],-0.217
same,composite z-score,[4],-0.0557
same,composite z-score,[5],0.513
same,composite z-score,[6],0.685
same,z-score,[7],-0.598
same,composite z-score,Lefty1,0.958
same,composite z-score,[8],-0.261
same,z-score,[9],1.17 (inactive)
same,composite z-score,[10],-0.0665
same,z-score,[11],-0.459 (inactive)
same,z-score,[12],-0.276 (inactive)
same,z-score,[13],-0.152 (inactive)
same,z-score,[14],0.273 (inactive)
same,composite z-score,[15],0.0601
same,composite z-score,[16],-0.0405
same,composite z-score,Torsin-1A (Homo sapiens) [17],0.978
same,composite z-score,Torsin-1A (Homo sapiens) [18],0.662
same,composite z-score,[19],0.533
C[C@@H](c1ccccc1)N1C(=O)[C@H]2[C@H]3[C@H](O)C=CC(=O)[C@@H]3CC[C@H]2C1=O,composite z-score,[1],0.299
same,composite z-score,[2],0.492
same,composite z-score,[3],-0.0464
same,composite z-score,[4],0.392
same,composite z-score,[5],0.503
same,composite z-score,[6],0.104
same,z-score,[7],0.107
same,composite z-score,Lefty1,0.752
same,composite z-score,[8],0.204
same,z-score,[9],-0.62 (inactive)
same,composite z-score,[10],-0.143
same,z-score,[11],-1.8 (inactive)
same,z-score,[12],0.715 (inactive)
same,z-score,[13],0.247 (inactive)
same,z-score,[14],-0.323 (inactive)
same,composite z-score,[15],0.831
same,composite z-score,[16],0.0422
same,composite z-score,Torsin-1A (Homo sapiens) [17],0.445
same,composite z-score,Torsin-1A (Homo sapiens) [18],0.0746
same,composite z-score,[19],0.593
C=COC[C@H]1CN2[C@@H](CC[C@@H](C)[C@@H]2c2ccc(Br)cc2)C(=O)O1,composite z-score,[1],1.25
same,composite z-score,[2],0.394
same,composite z-score,[3],0.0351
same,composite z-score,[4],0.673
same,composite z-score,[5],0.504
same,composite z-score,[6],0.706
same,z-score,[7],0.587
same,composite z-score,Lefty1,0.51
same,composite z-score,[8],0.276
same,z-score,[9],-2.84 (inactive)
same,composite z-score,[10],0.52
same,z-score,[11],-0.443 (inactive)
same,z-score,[12],-1.13 (inactive)
same,z-score,[13],1.59 (inactive)
same,z-score,[14],-0.212 (inactive)
same,composite z-score,[15],-0.0488
same,composite z-score,[16],0.027
same,composite z-score,Torsin-1A (Homo sapiens) [17],0.594
same,composite z-score,Torsin-1A (Homo sapiens) [18],0.0658
same,composite z-score,[19],1.2
CC(C)CON=C1C[C@@H](O)[C@@H](O)[C@@H]2[C@@H]3C(=O)N(Cc4ccccc4)C(=O)[C@@H]3CC[C@@H]12,composite z-score,[1],0.705
same,composite z-score,[2],0.633
same,composite z-score,[3],0.528
same,composite z-score,[4],-0.598
same,composite z-score,[5],-0.163
same,composite z-score,[6],0.239
same,z-score,[7],-0.762
same,composite z-score,Lefty1,0.516
same,composite z-score,[8],0.0615
same,z-score,[9],1.12 (inactive)
same,composite z-score,[10],0.0819
same,z-score,[11],0.674 (inactive)
same,z-score,[12],0.579 (inactive)
same,z-score,[13],-0.203 (inactive)
same,z-score,[14],0.462 (inactive)
same,composite z-score,[15],-0.354
same,composite z-score,[16],-0.071
same,composite z-score,Torsin-1A (Homo sapiens) [17],0.407
same,composite z-score,Torsin-1A (Homo sapiens) [18],0.16
same,composite z-score,[19],0.305
COC(=O)[C@@H]1CCCN1C(=O)[C@@H](C)CO,composite z-score,[1],0.933
same,composite z-score,[2],1.16
same,composite z-score,[3],0.21
same,composite z-score,[4],0.868
same,composite z-score,[5],0.473
same,composite z-score,[6],0.723
same,z-score,[7],-1.29
same,composite z-score,Lefty1,0.29
same,composite z-score,[8],1.15
same,z-score,[9],0.09 (inactive)
same,composite z-score,[10],0.111
same,z-score,[11],-2.44 (inactive)
same,z-score,[12],-0.985 (inactive)
same,z-score,[13],-0.347 (inactive)
same,z-score,[14],-0.397 (inactive)
same,composite z-score,[15],0.746
same,composite z-score,[16],-0.183
same,composite z-score,Torsin-1A (Homo sapiens) [17],1.26
same,composite z-score,Torsin-1A (Homo sapiens) [18],0.546
same,composite z-score,[19],0.202

# — PubChem BioAssay
